# Test results published in publication PMC7862700, “An all-to-all approach to the identification of sequence-specific readers for epigenetic DNA modifications on cytosine”.
# Key:
# Assay in all cases: DAPPL (digital affinity profiling via proximity ligation, sequencing); 10 mM Tris-HCl pH 7.5, 50 mM NaCl, 1 mM DTT, 4% glycerol, room temperature, 30 min; GST-TFs on glutathione beads, 16-mer random dsDNA library, 0.1% formaldehyde crosslink after washing; high values mean tight binding
# Settings in all cases: protein: recombinant; tags: N-terminal GST; dsDNA, one strand shown
# FLI1 = target: T1, FLI1 (Homo sapiens, UniProt Q01543 1-452)
# T1 sequence: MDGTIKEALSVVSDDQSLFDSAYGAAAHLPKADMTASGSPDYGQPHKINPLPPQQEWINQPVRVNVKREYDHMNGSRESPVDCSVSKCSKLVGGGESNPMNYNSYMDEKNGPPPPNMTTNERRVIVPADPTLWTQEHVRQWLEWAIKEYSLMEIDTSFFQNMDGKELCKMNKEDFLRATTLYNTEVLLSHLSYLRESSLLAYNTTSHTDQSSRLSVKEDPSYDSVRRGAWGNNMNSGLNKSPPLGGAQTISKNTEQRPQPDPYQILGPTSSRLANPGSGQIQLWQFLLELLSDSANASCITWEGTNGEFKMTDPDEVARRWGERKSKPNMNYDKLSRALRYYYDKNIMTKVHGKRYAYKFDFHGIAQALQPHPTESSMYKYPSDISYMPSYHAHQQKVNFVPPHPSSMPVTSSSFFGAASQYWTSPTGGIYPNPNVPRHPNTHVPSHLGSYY
# How it was run: (§1)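 Binding signal is defined as a hexamer's read frequency for one factor over its frequency for the tag-only sample. To obtain reads, GST-fused human transcription factors were expressed in yeast, captured on glutathione beads, barcoded with DNA and pooled with that sample. Pools met 200 nmole of a 16-mer random double-stranded DNA library in Tris/NaCl/DTT/glycerol buffer for 30 min at room temperature before washing, 0.1% formaldehyde crosslinking, proximity ligation (BsaI/T4 ligase, 1 h, 37 °C), PCR and Illumina NextSeq500 sequencing.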
# ELK1 = target: T2, ELK1 (Homo sapiens, UniProt P19419 1-428)
# T2 sequence: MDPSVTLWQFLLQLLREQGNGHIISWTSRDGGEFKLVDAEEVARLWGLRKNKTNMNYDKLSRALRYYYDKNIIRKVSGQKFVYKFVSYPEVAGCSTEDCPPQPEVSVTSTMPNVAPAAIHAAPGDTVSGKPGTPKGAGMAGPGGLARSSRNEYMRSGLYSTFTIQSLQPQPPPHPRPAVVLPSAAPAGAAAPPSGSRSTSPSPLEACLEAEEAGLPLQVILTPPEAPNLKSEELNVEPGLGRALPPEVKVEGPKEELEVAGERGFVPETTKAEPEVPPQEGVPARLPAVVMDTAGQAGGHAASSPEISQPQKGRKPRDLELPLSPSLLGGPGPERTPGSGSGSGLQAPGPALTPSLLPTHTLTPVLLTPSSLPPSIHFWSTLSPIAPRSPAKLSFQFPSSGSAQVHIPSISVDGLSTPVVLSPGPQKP
# How it was run: as §1
# GABPA = target: T3, GABPA (Homo sapiens, UniProt Q06546 1-454)
# T3 sequence: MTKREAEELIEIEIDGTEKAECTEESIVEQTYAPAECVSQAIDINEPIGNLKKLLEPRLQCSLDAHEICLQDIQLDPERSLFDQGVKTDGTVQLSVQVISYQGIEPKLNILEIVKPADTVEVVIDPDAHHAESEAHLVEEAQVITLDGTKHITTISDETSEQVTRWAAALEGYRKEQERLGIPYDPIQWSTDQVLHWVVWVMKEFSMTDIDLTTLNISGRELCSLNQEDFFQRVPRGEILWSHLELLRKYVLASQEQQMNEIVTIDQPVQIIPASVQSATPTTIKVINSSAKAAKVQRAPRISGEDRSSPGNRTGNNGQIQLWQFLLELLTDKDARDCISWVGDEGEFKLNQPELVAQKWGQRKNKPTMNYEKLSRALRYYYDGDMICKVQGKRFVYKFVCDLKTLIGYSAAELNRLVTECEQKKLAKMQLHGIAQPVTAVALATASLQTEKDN
# How it was run: as §1
# ELF1 = ELF1 (Homo sapiens, UniProt P32519 1-619)
# How it was run: as §1
# EHF = target: T4, EHF (Homo sapiens, UniProt Q9NZC4 1-300)
# T4 sequence: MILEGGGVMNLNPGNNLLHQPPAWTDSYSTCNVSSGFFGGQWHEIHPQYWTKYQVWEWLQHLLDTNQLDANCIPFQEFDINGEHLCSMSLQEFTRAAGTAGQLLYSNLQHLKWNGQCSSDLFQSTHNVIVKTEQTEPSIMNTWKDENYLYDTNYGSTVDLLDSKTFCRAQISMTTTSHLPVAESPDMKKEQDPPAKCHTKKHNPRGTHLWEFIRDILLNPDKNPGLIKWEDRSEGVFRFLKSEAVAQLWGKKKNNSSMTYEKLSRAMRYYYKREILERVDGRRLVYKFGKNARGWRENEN
# How it was run: as §1
# SPI1 = SPI1 (Homo sapiens, UniProt P17947 1-270)
# How it was run: as §1
# SPIB = SPIB (Homo sapiens, UniProt Q01892 1-262)
# How it was run: as §1
# ETV5 = ETV5 (Homo sapiens, UniProt P41161 1-510)
# How it was run: as §1
# ELF4 = ELF4 (Homo sapiens, UniProt Q99607 1-663)
# How it was run: as §1
# ETV2 = target: T5, ETV2 (Homo sapiens, UniProt O00321 1-342)
# T5 sequence: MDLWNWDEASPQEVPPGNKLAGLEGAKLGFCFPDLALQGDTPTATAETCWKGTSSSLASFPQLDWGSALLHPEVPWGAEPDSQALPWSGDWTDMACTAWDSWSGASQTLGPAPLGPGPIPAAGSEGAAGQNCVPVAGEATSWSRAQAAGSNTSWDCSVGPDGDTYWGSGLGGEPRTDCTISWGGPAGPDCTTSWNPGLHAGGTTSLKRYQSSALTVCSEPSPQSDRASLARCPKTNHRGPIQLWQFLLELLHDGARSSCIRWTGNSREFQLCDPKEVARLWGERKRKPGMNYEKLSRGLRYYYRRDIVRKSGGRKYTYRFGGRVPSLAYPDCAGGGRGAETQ
# How it was run: as §1
# ERF = target: T6, ERF (Homo sapiens, UniProt P50548 1-548)
# T6 sequence: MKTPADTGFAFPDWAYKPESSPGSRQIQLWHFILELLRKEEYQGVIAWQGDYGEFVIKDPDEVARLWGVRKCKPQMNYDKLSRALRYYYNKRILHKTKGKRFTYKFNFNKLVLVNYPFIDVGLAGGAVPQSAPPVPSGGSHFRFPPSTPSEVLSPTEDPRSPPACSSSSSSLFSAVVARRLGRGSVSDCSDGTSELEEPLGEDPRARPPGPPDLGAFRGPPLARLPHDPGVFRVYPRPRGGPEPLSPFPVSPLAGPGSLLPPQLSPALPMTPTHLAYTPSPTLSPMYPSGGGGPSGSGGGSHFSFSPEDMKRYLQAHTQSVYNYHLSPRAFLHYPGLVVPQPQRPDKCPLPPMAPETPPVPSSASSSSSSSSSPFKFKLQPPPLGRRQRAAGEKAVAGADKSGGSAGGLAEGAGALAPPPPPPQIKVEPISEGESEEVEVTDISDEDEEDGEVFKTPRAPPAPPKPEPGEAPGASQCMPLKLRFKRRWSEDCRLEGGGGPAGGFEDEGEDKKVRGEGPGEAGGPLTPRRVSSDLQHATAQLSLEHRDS
# How it was run: as §1
# ETV3 = target: T7, ETV3 (Homo sapiens, UniProt P41162-2 1-143)
# T7 sequence: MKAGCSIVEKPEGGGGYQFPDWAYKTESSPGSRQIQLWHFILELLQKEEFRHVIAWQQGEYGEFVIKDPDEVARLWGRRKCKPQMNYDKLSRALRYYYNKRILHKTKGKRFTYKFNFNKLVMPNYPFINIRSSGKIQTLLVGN
# How it was run: as §1
# ETV6 = ETV6 (Homo sapiens, UniProt P41212 1-452)
# How it was run: as §1
# Sequence of SPIB (Q01892 whole entry): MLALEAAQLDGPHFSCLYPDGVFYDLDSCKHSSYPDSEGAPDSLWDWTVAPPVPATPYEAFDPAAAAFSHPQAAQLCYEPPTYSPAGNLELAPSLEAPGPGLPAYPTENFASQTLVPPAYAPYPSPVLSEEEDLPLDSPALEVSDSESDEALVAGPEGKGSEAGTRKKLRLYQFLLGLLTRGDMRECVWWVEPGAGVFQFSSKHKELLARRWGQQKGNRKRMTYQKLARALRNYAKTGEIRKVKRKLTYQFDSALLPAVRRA
# Sequence of ELF4 (Q99607 whole entry): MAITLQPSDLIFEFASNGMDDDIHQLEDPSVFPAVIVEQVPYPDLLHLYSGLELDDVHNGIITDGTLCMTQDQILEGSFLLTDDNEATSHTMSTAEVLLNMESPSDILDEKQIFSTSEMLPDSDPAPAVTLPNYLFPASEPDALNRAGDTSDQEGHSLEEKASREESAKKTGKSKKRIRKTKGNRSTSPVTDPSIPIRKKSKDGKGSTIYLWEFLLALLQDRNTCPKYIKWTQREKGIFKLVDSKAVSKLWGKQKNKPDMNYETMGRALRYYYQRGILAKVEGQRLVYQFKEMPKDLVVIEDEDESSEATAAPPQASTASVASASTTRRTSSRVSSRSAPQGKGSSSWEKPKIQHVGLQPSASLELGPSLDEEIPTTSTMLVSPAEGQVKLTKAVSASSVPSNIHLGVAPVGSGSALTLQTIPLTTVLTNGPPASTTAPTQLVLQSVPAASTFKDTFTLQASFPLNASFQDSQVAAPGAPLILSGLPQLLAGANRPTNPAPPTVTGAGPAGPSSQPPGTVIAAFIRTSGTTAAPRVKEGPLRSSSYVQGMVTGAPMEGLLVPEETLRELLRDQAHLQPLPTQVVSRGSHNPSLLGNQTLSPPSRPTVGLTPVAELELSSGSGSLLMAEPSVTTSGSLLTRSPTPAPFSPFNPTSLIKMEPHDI
# Sequence of ELF1 (P32519 whole entry): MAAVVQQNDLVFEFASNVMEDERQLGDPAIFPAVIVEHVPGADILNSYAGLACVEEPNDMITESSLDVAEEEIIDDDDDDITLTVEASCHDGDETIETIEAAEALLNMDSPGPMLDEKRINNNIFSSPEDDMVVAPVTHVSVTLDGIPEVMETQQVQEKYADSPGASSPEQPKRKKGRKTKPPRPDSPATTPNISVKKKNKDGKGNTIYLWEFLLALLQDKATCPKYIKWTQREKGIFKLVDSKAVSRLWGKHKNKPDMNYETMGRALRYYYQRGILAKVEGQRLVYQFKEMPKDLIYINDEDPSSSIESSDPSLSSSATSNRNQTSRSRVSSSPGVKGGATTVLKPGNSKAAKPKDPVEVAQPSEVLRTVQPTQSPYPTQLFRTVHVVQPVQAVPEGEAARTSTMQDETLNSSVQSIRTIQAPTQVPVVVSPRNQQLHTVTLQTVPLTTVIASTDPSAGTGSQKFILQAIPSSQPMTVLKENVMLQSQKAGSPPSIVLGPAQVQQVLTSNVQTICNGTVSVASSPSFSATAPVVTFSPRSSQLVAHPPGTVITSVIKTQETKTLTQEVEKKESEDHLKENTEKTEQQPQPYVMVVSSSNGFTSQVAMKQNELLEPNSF
# Sequence of ETV5 (P41161 whole entry): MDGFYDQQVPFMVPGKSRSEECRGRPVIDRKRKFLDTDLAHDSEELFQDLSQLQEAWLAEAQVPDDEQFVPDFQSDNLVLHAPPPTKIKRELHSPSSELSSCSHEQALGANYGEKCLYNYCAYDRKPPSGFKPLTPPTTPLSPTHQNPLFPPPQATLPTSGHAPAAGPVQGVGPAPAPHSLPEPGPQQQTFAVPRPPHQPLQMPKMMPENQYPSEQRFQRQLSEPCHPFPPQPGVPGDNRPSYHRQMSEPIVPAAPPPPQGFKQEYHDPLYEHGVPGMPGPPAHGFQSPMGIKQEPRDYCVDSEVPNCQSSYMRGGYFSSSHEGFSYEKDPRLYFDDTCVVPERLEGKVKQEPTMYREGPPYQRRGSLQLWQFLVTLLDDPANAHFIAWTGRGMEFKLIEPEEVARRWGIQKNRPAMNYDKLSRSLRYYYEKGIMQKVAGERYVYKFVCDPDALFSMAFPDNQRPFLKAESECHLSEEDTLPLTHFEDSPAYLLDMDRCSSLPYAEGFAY
# Sequence of ETV6 (P41212 whole entry): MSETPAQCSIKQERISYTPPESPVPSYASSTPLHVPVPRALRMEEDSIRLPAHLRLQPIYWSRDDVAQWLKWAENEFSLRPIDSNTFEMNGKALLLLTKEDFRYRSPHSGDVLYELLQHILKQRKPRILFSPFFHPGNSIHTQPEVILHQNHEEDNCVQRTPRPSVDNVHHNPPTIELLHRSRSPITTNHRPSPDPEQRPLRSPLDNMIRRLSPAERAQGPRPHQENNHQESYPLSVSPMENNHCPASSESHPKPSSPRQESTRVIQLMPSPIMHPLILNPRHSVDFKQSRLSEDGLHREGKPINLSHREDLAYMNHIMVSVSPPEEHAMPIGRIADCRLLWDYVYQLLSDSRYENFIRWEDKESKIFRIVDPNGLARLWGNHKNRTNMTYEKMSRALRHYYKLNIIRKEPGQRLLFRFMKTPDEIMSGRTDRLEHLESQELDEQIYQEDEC
sequence,measurement,setting,value
ACCAAA,binding signal,FLI1,"1.01 fold enrichment (6-mer frequency, TF over GST control)"
same,binding signal,ELK1,"1.05 fold enrichment (6-mer frequency, TF over GST control)"
same,binding signal,GABPA,"1.01 fold enrichment (6-mer frequency, TF over GST control)"
same,binding signal,ELF1,"1.04 fold enrichment (6-mer frequency, TF over GST control)"
same,binding signal,EHF,"1.07 fold enrichment (6-mer frequency, TF over GST control)"
same,binding signal,SPI1,"1.06 fold enrichment (6-mer frequency, TF over GST control)"
same,binding signal,SPIB,"1.03 fold enrichment (6-mer frequency, TF over GST control)"
same,binding signal,ETV5,"1.03 fold enrichment (6-mer frequency, TF over GST control)"
same,binding signal,ELF4,"1.1 fold enrichment (6-mer frequency, TF over GST control)"
same,binding signal,ETV2,"1.14 fold enrichment (6-mer frequency, TF over GST control)"
same,binding signal,ERF,"1.03 fold enrichment (6-mer frequency, TF over GST control)"
same,binding signal,ETV3,"1.02 fold enrichment (6-mer frequency, TF over GST control)"
same,binding signal,ETV6,"1.03 fold enrichment (6-mer frequency, TF over GST control)"
